Laboratory results from ChEMBL document CHEMBL4513216, “Probing the Open Global Health Chemical Diversity Library for Multistage-Active Starting Points for Next-Generation Antimalarials” (ACS Infect Dis, 2020).
Among all 68,000 compounds or so, about 2,700 (4%) showed an effect of 50% or more. The full list was thinned out, with strong results kept by preference.

These compounds were tested on Plasmodium berghei (assay: Screen against P. berghei liver stage (PbLuc), transformed with Luciferase, at 2uM). Conditions: tested at 2 uM.
Format: functional, HepG2

SMILES | INHIBITION
N#Cc1ccc(C(=O)N2CC(c3nc(-c4ncccn4)no3)C2)cc1 | 11.43%
CCCc1n[nH]c(C2CN(C(=O)c3cc(F)ccc3OC)CCO2)n1 (centres undefined) | -29.94%
CC(=O)NCCc1ccc(S(=O)(=O)Nc2ccc(C)cc2F)s1 | 22.16%
CN1CCN(Cc2cn3c(n2)CN(CC2CC2)CC3)CC1 | 70.17%
O=C1COC2(CCN(CC3CC3)CC2)CN1c1cncnc1 | -59.44%
Cc1ccc(OCCN(C)S(=O)(=O)c2cnn(C)c2)cc1 | 31.54%
CN(CCCNC(=O)N1CCCC1c1ccsc1)c1ccccn1 (centres undefined) | 63.95%
COC(=O)CCNC(=O)c1ccc(OCc2ccccc2)nc1 | -45.68%
CN(C)CCCNC(=O)c1cnc(Cc2ccc(F)cc2)s1 | -12.27%
Cc1ccc(OCCNC(=O)C(C)n2cncn2)cc1 (centres undefined) | 42.11%
c1cnnc(N2CCCC2CNCc2cscn2)c1 (centres undefined) | 4.19%
Nc1cc2c(nn1)CCN(C(=O)c1cccc3c1OCO3)C2 | 4.55%
Cc1cc(C)n(CC2(CNC(=O)C(c3ccccc3F)N(C)C)CC2)n1 (centres undefined) | 55.85%
CNC(=O)c1ccc(NC(=O)NC(C)c2cc(C)oc2C)cc1 (centres undefined) | 50.59%
COCCN(CC(F)F)c1cc(COC)nc2ncnn12 | 69.52%
Cc1cnn(CCNCC(=O)Nc2ccc(Cl)cn2)c1 | -1.56%
COc1cccc(-c2n[nH]cc2C(=O)NC(C)c2n[nH]c(C)n2)c1 (centres undefined) | 64.2%
CCN1CCN(c2ccc(CNC(=O)c3ccc(Cl)o3)cn2)CC1 | 66.93%
CCc1n[nH]c(C2CN(C(=O)c3ncoc3CC)CCO2)n1 (centres undefined) | -15.34%
COC(=O)c1cccc2nc([C@H]3CCN(CC(C)C)C3)oc12 | 53.46%
CCNC(=O)[C@@H]1C[C@H](N)CN1C(=O)c1c[nH]c2ccccc12 | 22.16%
CCc1ccc2c(c1)C(CCNC(=O)CSC(F)(F)F)C(=O)N2 (centres undefined) | 26.51%
O=C(NCc1n[nH]c2c1CCCCC2)c1cnn2c1CCCC2 | -23.38%
CCn1cc(NC(=O)NCc2ccc(CN3CCOCC3)cc2)cn1 | 17.39%
O=C(NC(c1ccc(Cl)cc1)c1cccnc1)C1CC1 (centres undefined) | -58.01%
Cc1nn2cccnc2c1C(=O)N1CCCC(n2cccn2)C1 (centres undefined) | -21.72%

SMILES | INHIBITION
Cc1ccc(NC(=O)N2CCOC(C(N)=O)C2)cc1C(F)(F)F (centres undefined) | 33.11%
COc1ccc(C)cc1-n1c(COC(C)C)n[nH]c1=O | -19.78%
N#Cc1c(Cl)nsc1N1CCN(CC2CC2)CC1 | 20.88%
O=C(NCC1(O)CCC1)NC(c1cc(F)ccc1F)C1CC1 (centres undefined) | -5.74%
Cc1cc(C(C)(O)CNC(=O)OC(C)(C)C)c(C)o1 (centres undefined) | 25.21%
CC(C)CN1CCc2[nH]cnc2C12CCN(C(=O)c1ccnn1C)CC2 | 29.19%
CC(=O)N1CCN([C@@H]2CCC[C@@H](NC(=O)c3cccnc3)[C@H]2O)CC1 | 20.44%
COc1cc(O)ccc1CN1CCN(C2CCc3ccccc3C2)CC1 (centres undefined) | 31.9%
O=c1[nH][nH]c2cn(-c3ccccc3)c(=O)n12 | -73.41%
Cc1ccc(C(=O)N2C[C@@H](NS(C)(=O)=O)[C@H](C(C)C)C2)cc1O | 51.72%
CC(C)c1ccc(CCC(=O)N2CCOCC2c2ncon2)cc1 (centres undefined) | 15.47%
Fc1ccc2c(c1)C1(CCNCC1)CC2NC1CC1 (centres undefined) | 21.32%
OC1(CN2CCc3nnc(Cc4cccnc4)n3CC2)CCCNC1 (centres undefined) | 34.71%
Cc1nn(CCC#N)c(C)c1CCC(=O)N(C)Cc1ccsc1 | 35.84%
CCn1nc(C)c(C(C)NC(=O)c2cccc(NCC(=O)O)c2)c1C (centres undefined) | -6.64%
CNC(=O)Cc1ccccc1NC(=O)C1CCN(C2CCCCC2)C1 (centres undefined) | -0.39%
Cc1ccc(N2CCCC(N(C)c3ncnc4c3CCC4)C2)nn1 (centres undefined) | -28.33%
CCOCC(O)CN1CCN(C(=O)c2ccccc2Cl)CC1 (centres undefined) | -45.23%
O=c1[nH]c2cc3c(cc2cc1CN1CCCC1c1ccccn1)OCO3 (centres undefined) | -8.01%
CCCNC(=O)CN1CCOC(c2ccc(Br)cc2)C1 (centres undefined) | 15.82%
Cc1ccc(-c2ncc(C(=O)N3CCC[C@H](N)C3)c(O)n2)cc1 | 63.1%
Cc1ccccc1C(NC(=O)CCCS(C)(=O)=O)C(C)(C)C (centres undefined) | 33.22%
Cc1cncc(NC(=O)c2ccc(CN3CC[C@H](O)C3)cc2)c1 | 42.48%
CCN(Cc1cccc(C(=O)Nc2c(C)cnn2C)c1)[C@H]1COC[C@@H]1O | 20.36%
O=C(c1cccc2c1OCCO2)N1CCCCC1Cn1cccn1 (centres undefined) | -46.81%
O=C(O)c1ccn(-c2cccc(NC(=O)c3ccccc3Cl)c2)n1 | 23.43%

SMILES | INHIBITION
Cn1ccnc1N1CCN(C(=O)Cc2ccc(Cl)cc2)CC1 | 29.05%
CN1CCCC(c2cccc(-c3cccc(Cl)c3)n2)C1 (centres undefined) | 51.5%
Cc1cnn(CCC(=O)N2CCN(C(=O)C(C)C)[C@@H]3CS(=O)(=O)C[C@@H]32)c1 | 34.52%
Cc1cc2n(n1)CC(CNCc1cc(C)on1)CN2 (centres undefined) | 57%
CCc1n[nH]c(SCC(=O)N2CCc3[nH]nc(C4CCC4)c3C2)n1 | 23.45%
CCN(Cc1cccc2c1OCO2)C(=O)NCCOC | 25.61%
CN(CC1Cc2ccccc2CN1C)c1nc(N)nc2c1CCNCC2 (centres undefined) | 52.98%
COC(=O)c1cccc(S(=O)(=O)NC(=O)COC2CCCCC2)c1 | 19.64%
Cc1n[nH]c(C2CN(C(=O)CCc3cscn3)CCO2)n1 (centres undefined) | -4.43%
CS(=O)(=O)NC[C@]12COC[C@H]1CN(Cc1ccc3c(c1)OCO3)C2 | -6.8%
NC(=O)N1CCc2ncc(CNC(=O)CC3CC3)n2CC1 | 25.08%
CN1CCC(N(Cc2ccncc2)Cc2nc3c(s2)CCCC3)CC1 | -1.15%
CCC[C@H]1CN(Cc2cc(C#N)n(C)c2C)C[C@@H]1NS(=O)(=O)CC | 35.26%
CN(Cc1ccc([S+](C)[O-])cc1)c1ccc(Cl)cn1 (centres undefined) | 45.82%
COCCc1noc(CN2CCCc3cccc(OC)c32)n1 | -61.35%
CC(C)C(=O)N1CCC12CCCN(C(=O)c1ccnnc1)C2 (centres undefined) | -40.36%
Cc1n[nH]c(C)c1CCN(C)C(=O)C(c1cccnc1)N1CCOCC1 (centres undefined) | 51.31%
CN(Cc1cnn(C)c1)C(=O)NCc1cc(Br)cs1 | 31.78%
COC(=O)CCNC(=O)c1cnc(Cc2ccc(F)cc2)s1 | -9.47%
O=C(NCc1cccc(F)c1)NCC(O)c1cccc(F)c1 (centres undefined) | -70.27%
CCN(Cc1noc(CC(C)C)n1)Cc1ccccc1Cl | -33.2%
COc1cccc(S(=O)(=O)N2CCCCC2CCN2CCCC2=O)c1 (centres undefined) | 25.51%
COCC(=O)N1CC[C@H]2C[C@@H](c3nnc(C4CC4)o3)O[C@@H]2C1 | 6.55%
CC(=O)N1CCN(c2cc(-n3cccc3)ncn2)CC1 | 35.36%
COc1ccc(C(C)NCc2nnc(C)s2)cc1F (centres undefined) | 52.98%
Cc1ccc2cc(C3(O)CCN(C(=O)CSC(C)C)CC3)ccc2n1 | 70.17%

SMILES | INHIBITION
CC(C)(C)Cc1nnc(NCc2cccc(C#N)c2)o1 | 31.51%
CC(C)CNC(=O)CCN1C(=O)CCc2cc(F)ccc21 | 55.39%
Cc1cc(C(=O)N2CCC3(C2)CN(c2ccsc2)C(=O)CN3C)[nH]n1 (centres undefined) | 13.04%
CC(C)c1noc(C(C)S(=O)(=O)Cc2nc(C3CC3)no2)n1 (centres undefined) | -17.22%
O=C(NCCCn1ccnc1)N1CCCC1c1ccncc1 (centres undefined) | -1.27%
Cc1ccc(OCCCC(=O)Nc2nonc2C)cc1C | -9.17%
CN(C)S(=O)(=O)N1CCC(Oc2ccc(C#N)cn2)CC1 | 31.38%
Clc1ccccc1OCCc1cc(C2CCNC2)n[nH]1 (centres undefined) | 16.14%
O=C(NCc1ccccc1)[C@H]1C[C@H]2CN(S(=O)(=O)C3CC3)C[C@@H]1O2 | 14.94%
CCc1noc(C)c1C(=O)N1CCCN(Cc2cscn2)CC1 | -2.47%
CC(=O)NCCNC(=O)N(C)Cc1ccc2c(c1)OCCO2 | -43.47%
CC(=O)N(Cc1noc(C2CC2)n1)C1CCN(Cc2ccccn2)C1 (centres undefined) | -1.02%
O=C(NCCCO)c1cc(-c2cc[nH]n2)n2ccccc12 | -50.4%
O=C(NCCN1CCCC1)Nc1cc(C(=O)N2CCOCC2)ccc1Cl | 19.81%
CN1[C@@H](C(=O)NCC2CC2)C[C@H]2CN(Cc3cccc(C#N)c3)C[C@H]21 | 36.99%
c1ccc(NCc2ccc(Cn3ccnc3)cc2)nc1 | 17.64%
CCc1ccc(C(=O)N2CCCN(Cc3csc(CC)n3)CC2)o1 | 50.61%
O=C(c1ccsc1)N1CCC(Nc2cccnn2)CC1 | 2.8%
Cc1nnc(CN(Cc2ccc(Cl)c(Cl)c2)C2CC2)o1 | 50.59%
Cc1cc(C)n(CC2CCCN2C(=O)c2ccc3c(c2)OCCO3)n1 (centres undefined) | 4.07%
COc1ccc(F)cc1CN1CCN(Cc2nccn2C)C(C)C1 (centres undefined) | -49.85%
CCCNC(=O)N1CCc2ccc(S(=O)(=O)N3CCN(C)CC3)cc2C1 | 30.62%
Cc1cc(N2CCCC2c2nc(C)cc(CCC(=O)O)n2)ncn1 (centres undefined) | 27.81%
COC(=O)COc1nc(CC(C)C)c2c(c1C#N)CCCC2 | 26.06%
CN(C)C(=O)Cc1ccccc1NCc1noc(-c2ccccc2)n1 | 22.19%
CCCN1C[C@H](NC(=O)c2cccs2)[C@@H](c2ccc(OC)cc2)C1 | 53.65%
